Assay outcomes as filed in PubChem.
In the library only some 3.3% were active in any assay of this set; here they are far more common.
ABHD5-PLIN5 inh: ABHD5-PLIN5 protein interaction inhibition; Split G. princeps luciferase complementation, luminescence, 4 h; inhibition, % at 4 µM; hit rate 0.78% among 360,000;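 active = inhibition above the mean inhibition across every tested compound plus 3 SD, cut at about 22% in these data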
Target sequence (Q00G26 whole entry, looked up): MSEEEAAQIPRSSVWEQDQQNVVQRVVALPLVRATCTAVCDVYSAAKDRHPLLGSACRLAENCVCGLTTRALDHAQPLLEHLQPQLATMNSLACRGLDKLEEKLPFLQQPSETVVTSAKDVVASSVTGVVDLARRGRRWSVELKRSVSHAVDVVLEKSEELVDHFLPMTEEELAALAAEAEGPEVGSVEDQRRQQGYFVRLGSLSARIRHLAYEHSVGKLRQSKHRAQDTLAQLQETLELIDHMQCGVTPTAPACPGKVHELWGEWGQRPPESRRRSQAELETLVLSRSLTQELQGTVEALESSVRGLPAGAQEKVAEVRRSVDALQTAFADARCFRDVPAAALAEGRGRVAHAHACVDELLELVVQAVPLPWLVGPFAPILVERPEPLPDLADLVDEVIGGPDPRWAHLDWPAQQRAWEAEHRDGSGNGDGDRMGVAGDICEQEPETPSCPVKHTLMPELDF
Target sequence (Q8WTS1 whole entry, looked up): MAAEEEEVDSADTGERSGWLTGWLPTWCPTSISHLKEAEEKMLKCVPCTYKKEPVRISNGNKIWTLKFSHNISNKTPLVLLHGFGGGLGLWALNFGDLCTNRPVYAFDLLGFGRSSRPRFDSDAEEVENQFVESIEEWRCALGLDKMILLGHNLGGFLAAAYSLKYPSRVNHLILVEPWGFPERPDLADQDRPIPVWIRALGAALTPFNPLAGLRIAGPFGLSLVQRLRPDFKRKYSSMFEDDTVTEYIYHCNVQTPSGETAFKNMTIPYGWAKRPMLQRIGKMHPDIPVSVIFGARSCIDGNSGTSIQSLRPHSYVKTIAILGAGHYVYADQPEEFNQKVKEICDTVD
TLR4-MyD88 BLA: TLR4-MyD88 interaction inhibition in cells; HeLa CL3-4 TLR4/MyD88 BLA complementation, FRET ratio; inhibition, % at 8.4 µM; hit rate 0.18% among 200,000; AID 861; in the data active = inhibition above about 25%
rCAG binder: molecules binding r(CAG) RNA repeats; r(CAG) RNA repeat, TO-PRO-1 dye displacement fluorescence; AID 651821; hit rate 1.3% among 370,000; inhibition, % at 3 µM;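 active = inhibition above the plate cutoff, the mean of all test compounds on that plate plus 3 SD, cut at about 35% in these data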;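 note: higher means more dye released from RNA so lower well fluorescence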
PRMT1 inh: blocks human protein arginine methyltransferase 1; Q99873; recombinant PRMT1, activity-based probe fluorescence polarization; inhibition, % at 2.79 µM; hit rate 1.3% among 370,000; AID 652257;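 active = inhibition above about 21% made by adding two undisclosed values, limit read from the data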
TLR9-MyD88 inh: TLR9-MyD88 interaction inhibition | Q9NR96+Q99836 | CHO BLA complementation TLR9-MyD88, CCF4 FRET ratio | inhibition, % at 4.98 µM | hit rate 0.21% among 340,000 | AID 504734;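 active = inhibition above the mean over all tested compounds plus 3 SD, cut at about 21% in these data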
NOD2 RIPK2 PPI: NOD2-RIPK2 protein interaction inhibition. O43353. CHO BLA complementation NOD2-RIPK2, CCF4 ratio. inhibition, % at 4.98 µM. hit rate 0.38% among 360,000; in the data active = inhibition above about 21%
Of the large screens only hits and unclear results are named; the others gave an inactive call.

COc1cc(C)c(C(=O)Oc2cc(C)c(C(=O)O)c(O)c2)c(O)c1	rCAG binder 35 (no result: TLR4-MyD88 BLA)
COc1ccc(OC)c(C(C[N+](=O)[O-])c2c(C)cc3ccccn23)c1 (configuration not stated)	none (no result: TLR4-MyD88 BLA)
O=c1cc(O)c2sc(Nc3ccc(F)c(Cl)c3)nc2[nH]1	rCAG binder 35 (no result: TLR9-MyD88 inh)
Cc1ccc(-c2nn(-c3ccccc3)cc2CO)o1	PRMT1 inh 25
CSc1nc(O)c(Nc2ccccc2)c(=O)[nH]1	none (no result: TLR4-MyD88 BLA)
N#CC1=C(N)Oc2cc(N)ccc2C1c1ccc(F)cc1 (configuration not stated)	PRMT1 inh 23
CCCCCCC(=O)NC(Nc1ccc(S(N)(=O)=O)cc1)C(Cl)(Cl)Cl (configuration not stated)	none
O=C(c1ccc2c(c1)OCO2)N1CCN(S(=O)(=O)c2ccc(Cl)cc2)CC1	none (no result: TLR4-MyD88 BLA)
COc1cc(O)c(C(=O)O)c(CCc2ccccc2)c1	none (no result: TLR4-MyD88 BLA)
CCC(CC)C(C(=O)NCc1ccccc1)N1CCN(CCN2CCOCC2)CC1 (configuration not stated)	none (no result: TLR4-MyD88 BLA, TLR9-MyD88 inh)
Cc1ccc(C(=O)CC(SCC(=O)O)c2ccc([N+](=O)[O-])cc2)cc1 (configuration not stated)	none
O=C(O)CCCCCCCCCCCc1ccccc1	rCAG binder 36
Cc1cc(C)cc(NC(=O)/C=C/c2ccc([N+](=O)[O-])s2)c1	none
Cc1ccc(-c2cc(-c3ccccc3Cl)c(C#N)c(N)n2)o1	PRMT1 inh 22
Nc1nc2c(s1)CCCCCCCCCC2	none (no result: TLR4-MyD88 BLA, TLR9-MyD88 inh)
O=C(CSc1ccc2c(c1)OCCO2)NCc1ccco1	PRMT1 inh 22
COc1ccc(N2C[C@@]3(O)CC[C@@H](O)[C@@H](OC)[C@@H]3[C@@]2(C)[C@H](O)CC=C(C)C)cc1	none (no result: ABHD5-PLIN5 inh, TLR4-MyD88 BLA, TLR9-MyD88 inh, NOD2 RIPK2 PPI)
CC[C@]12c3[nH]c4cc(-c5ccco5)ccc4c3CCN1C(=O)[C@@H](CC(=O)NC/C=C(\C)CCC=C(C)C)C[C@@H]2C(=O)N1CCN(C(=O)C2CC2)CC1	PRMT1 inh 23 (no result: TLR4-MyD88 BLA)
CC(C)N1Cc2nnn(Cc3ccccc3)c2-c2ccccc2S1(=O)=O	none (no result: ABHD5-PLIN5 inh, TLR4-MyD88 BLA, TLR9-MyD88 inh, NOD2 RIPK2 PPI)
NC1=NS(=O)(=O)NC1c1ccc(F)cc1 (configuration not stated)	none
COCCN(C(=O)CCc1ccccc1OC)c1nnc(-c2cccnc2)s1	none
CCCCCCCCN1C(=O)[C@@H](CC(=O)NCc2cccc(C(F)(F)F)c2)C[C@@]2(C(=O)OC)C1=C[C@H](COCc1ccccc1)O[C@@H]2C	none (no result: ABHD5-PLIN5 inh, TLR4-MyD88 BLA, TLR9-MyD88 inh, NOD2 RIPK2 PPI)
O=S1(=O)CC(N2CCC(Cc3ccccc3)CC2)CN1CCc1ccccc1 (configuration not stated)	none (no result: TLR4-MyD88 BLA, TLR9-MyD88 inh)
O=C(O)/C=C/C(=O)Nc1c(F)cccc1F	PRMT1 inh 22 (no result: TLR4-MyD88 BLA)
Cc1cccc(N2CCN(C(=O)c3cc4c(=O)n(C)c5ccccc5c4n3C)CC2C)c1 (configuration not stated)	none (no result: rCAG binder, PRMT1 inh, TLR9-MyD88 inh)
BrC(=C\c1ccccc1)/C=N/Nc1ccc2nncn2n1	none (no result: TLR4-MyD88 BLA)
O=C(O)c1ccc(Cl)c(NC(=S)NC(=O)c2ccccc2[N+](=O)[O-])c1	PRMT1 inh 23
Cc1cc(O)ccc1N=Cc1c(C(F)(F)F)[nH][nH]c1=O	PRMT1 inh 25
COc1ccc(NCc2cc3cc(OC)ccc3[nH]c2=O)cc1	PRMT1 inh 21
Cc1nc(NC(=O)c2cccnc2Cl)sc1C	none (no result: TLR4-MyD88 BLA)
O=C(NCCCN1CCOCC1)C(c1ccccc1)c1ccccc1	none (no result: TLR4-MyD88 BLA)
O=C1CCCC2=C1C(c1ccc(O)c(O)c1)c1c(ccc3ncccc13)N2 (configuration not stated)	PRMT1 inh 21 (no result: TLR9-MyD88 inh)
COC(=O)c1ccc(CC(=O)c2c(C)cc(O)cc2O)o1	PRMT1 inh 24
COc1cc(Sc2ccc(C)cc2)c(OC)cc1N	PRMT1 inh 35
CCN(CC(=O)Nc1ccc(NC(C)=O)cc1)C(=O)c1ccc(Sc2nncn2C)c([N+](=O)[O-])c1	none (no result: TLR4-MyD88 BLA)
CCCOc1ccc(N2C(=O)CC(SCCN)C2=O)cc1 (configuration not stated)	PRMT1 inh 22
O=C(CN1CCOCC1)Nc1nc2ccc(Br)cc2s1	PRMT1 inh 39
CCOC(=O)C(=O)NCc1ccc(/C=C2/N=C(C)C(C(=O)OCC)=C2O)o1	none
CCc1nc2ccc(C(=O)NCc3ccccc3OC)cn2c1N(C)Cc1ccc(N(C)C)cc1	none (no result: TLR4-MyD88 BLA, TLR9-MyD88 inh)
O=C(CCSCCC(=O)NCc1ccco1)NCc1ccco1	PRMT1 inh 24 (no result: ABHD5-PLIN5 inh, TLR9-MyD88 inh, NOD2 RIPK2 PPI)
COc1cccc(C=C2Cc3ccccc3C2=O)c1	ABHD5-PLIN5 inh 23 (no result: TLR4-MyD88 BLA, TLR9-MyD88 inh)
CCN1CCN(CCNC(=O)c2ccc(/C=C3/Sc4ccccc4N(Cc4cccc(Cl)c4)C3=O)cc2)CC1	ABHD5-PLIN5 inh 22
COc1ccc(N2CCN(C(=O)COC(=O)/C=C/c3ccc(C(F)(F)F)cc3)CC2)cc1	none (no result: TLR4-MyD88 BLA)
Cc1ccc(Cl)cc1NC(=O)OCCN(C)C(=O)Nc1cc(Cl)ccc1C	none (no result: ABHD5-PLIN5 inh, TLR4-MyD88 BLA, TLR9-MyD88 inh, NOD2 RIPK2 PPI)
CCCN(C)C1CN(Cc2cn(CCCOC)nn2)S(=O)(=O)C1 (configuration not stated)	PRMT1 inh 23 (no result: TLR4-MyD88 BLA, TLR9-MyD88 inh)
CCc1ccc(C2=CC(c3cc(Br)ccc3F)n3ncnc3N2)cc1 (configuration not stated)	TLR9-MyD88 inh 29, NOD2 RIPK2 PPI 38
COCC(=O)N(C)[C@H]1C[C@H]2c3[nH]c4cccc(-c5cccc(F)c5)c4c3CCN2C(=O)[C@H]1[C@H](C)O	none (no result: ABHD5-PLIN5 inh, TLR4-MyD88 BLA, TLR9-MyD88 inh, NOD2 RIPK2 PPI)
N#CC1=C(N)Oc2cc(N)ccc2C1c1ccc(F)cc1F (configuration not stated)	PRMT1 inh 24 (no result: TLR4-MyD88 BLA)
O=C1N=c2ccccc2=C1c1c(O)n(-c2cccc(F)c2)[nH]c1=O	PRMT1 inh 21
CCOC(=S)SCC(=O)Nc1nc(-c2ccccc2)cs1	PRMT1 inh 26
COc1cccc(/C=C2/C(=O)NN(c3ccc(F)cc3)C2=O)c1	none (no result: TLR4-MyD88 BLA)
CCN=C1SC(C(=O)Nc2cccc(Cl)c2)CC(=O)N1CC (configuration not stated)	none
O=c1c2ccccc2sn1-c1cc(S(=O)(=O)N2CCOCC2)ccc1N1CCOCC1	ABHD5-PLIN5 inh 97, PRMT1 inh 88
Cc1nnnn1/C(=C\c1ccccc1)C(=O)OCC(=O)Nc1cccc(S(=O)(=O)N(C)C)c1	ABHD5-PLIN5 inh 50 (no result: TLR4-MyD88 BLA)
COc1ccc(-[n+]2c(C)cc(/C=C3\Sc4ccccc4N3C)cc2C)cc1	PRMT1 inh 24
COC(=O)C1=C(CS(=O)(=O)c2ccc(OC)c(OC)c2)NC(=O)NC1c1ccc(O)c(OC)c1 (configuration not stated)	none (no result: TLR4-MyD88 BLA)
COCC(C)N1C(=O)Cc2c1nc(N)c1c(N)nc(N3CCN(c4ccccc4F)CC3)c(C#N)c21 (configuration not stated)	none
CC(/C=N/n1c(-c2ccco2)n[nH]c1=S)=C\c1ccco1	none
O=C1C2CC=C(Cl)CC2C(=O)N1CCc1ccccc1 (configuration not stated)	PRMT1 inh 24
